RORg inh: ROR gamma (mouse) transcription inhibition. P51450. Drosophila S2 Gal4-RORgamma UAS-luciferase reporter, 20 h. Potency, µM (top dose mostly 53.6 µM), without a hit: at the highest dose activity change, negative = inhibition, actives largely listed as inhibitors. hit rate 5.4% among 310,000. AID 2551; further: nearly all actives have a fitted effect of over 60% in size
Target sequence (P51450 whole entry, looked up, the tested form may be a part): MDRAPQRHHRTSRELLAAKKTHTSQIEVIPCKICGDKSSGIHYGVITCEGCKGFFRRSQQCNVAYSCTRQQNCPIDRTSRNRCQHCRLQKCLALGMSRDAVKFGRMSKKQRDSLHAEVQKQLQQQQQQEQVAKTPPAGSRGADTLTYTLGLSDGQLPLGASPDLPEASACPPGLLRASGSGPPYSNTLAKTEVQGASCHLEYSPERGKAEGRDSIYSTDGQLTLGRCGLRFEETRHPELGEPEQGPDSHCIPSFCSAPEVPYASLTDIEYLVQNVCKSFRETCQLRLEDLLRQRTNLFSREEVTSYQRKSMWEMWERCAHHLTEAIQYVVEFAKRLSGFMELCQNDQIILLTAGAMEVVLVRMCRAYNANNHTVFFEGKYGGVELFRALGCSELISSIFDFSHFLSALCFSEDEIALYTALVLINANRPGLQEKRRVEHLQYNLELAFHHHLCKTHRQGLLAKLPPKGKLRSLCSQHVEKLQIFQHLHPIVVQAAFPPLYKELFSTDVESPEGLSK
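Stable Schneider cell line, Gal4 DNA-binding domain fused to ROR gamma, UAS-luciferase. Cmpd 1 hr RT → CuSO4 700 uM final → 20 hr RT → luciferase reagent 10 min → luminescence.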
Gal4-VP16 FLuc: counter-screen for ROR gamma inhibitors: Gal4-VP16 reporter; Drosophila S2 Gal4-VP16 UAS-luciferase, luminescence, 20 h; Potency, µM (doses to about 53.6 µM), for inactives: at the top dose activity, negative = inhibition, actives largely listed as inhibitors; hit rate 3.5% among 310,000; AID 2546;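 further: Gal4-VP16 expression switched on by copper sulfate through the metallothionein promoter; nearly all actives have a fitted effect of over 50% in size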
KinaseGlo FLuc: counter-screen: inhibitors of Kinase-Glo firefly luciferase | hit rate 0.28% among 200,000 | Q27757 | Kinase-Glo luciferase, ATP luminescence, 8 min | Potency, µM (highest dose often 38.3 µM), for the others: top-dose activity change, negative = inhibition, hits mostly inhibitors | AID 1379; further: nearly all actives have a fitted effect of over 60% in size
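Light output from Kinase-Glo luciferase with luciferin and 10 uM ATP in 50 mM imidazole pH 7.2, KCl, MgCl2, Tween 20, BSA; compound pin-delivered, 8-min ambient incubation, then luminescence read.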
* = called active by the depositor; ? = inconclusive; nt = not tested or not shown; [ ] = dose if it differs, or a comment. Shown are actives, neighbours in structure and some others; about 6.2% of the full set was active somewhere. The call rests on the fitted dose curve; in most records, active means well fitted curve in the direction sought with a large enough effect; inconclusive means small, poorly fitted or top-dose-only effect, or another doubt; inactive means no such curve, though single readings can be large; an effect the other way counts as inactive or inconclusive. On the % scale 0 is the no-effect control and ±100 the full control effect; potency means the concentration at half of the fitted maximal effect.

SMILES	RORg inh	Gal4-VP16 FLuc	KinaseGlo FLuc
Cc1ccc(Sc2ccccc2CN(C)C)c(N)c1	-2.2%	2.0%	nt
O=C1c2ccccc2C(=O)c2[nH]c(=O)[nH]c21	3.98µM*	7.08µM*	nt
O=C(Cc1ccccc1)N/N=C/c1ccc(-c2ccc([N+](=O)[O-])cc2)o1	-28.0%	-14.2%	3.8%
COC(=O)c1ccc(C(=O)OC)c(-n2c(=O)c3ccccc3c3ccccc3c2=O)c1	10µM*	?	2.6%
O=c1c(-c2ccccc2)nc2cnc(N3CCNCC3)nc2n1Cc1ccc(F)cc1	-13.3%	-21.6%	1.2%
CC1=NN(C(=O)CSCc2ccccc2)C(O)(c2ccc(Cl)cc2)C1 (stereo not given)	10µM*	?	1.3%
Cc1ccc(S(=O)(=O)N2CCc3nc(COc4ccccc4)c4c(c3C2)CO[C@@H](C)C4)cc1	nt	nt	-2.9%[7.66 µM]
COc1ccc([C@]23Cc4cc(C#N)ccc4C(O2)c2c(c4ccc(OC)cc4oc2=O)O3)cc1	-5.9%[10 µM]	-8.4%[10 µM]	nt
CCOc1cc(CNc2ncn[nH]2)ccc1OCC(=O)NC(C)(C)C	-2.6%	-2.1%	-4.1%
Cc1ccc(Cc2cc(-c3ccc(C)cc3)n[nH]c2=O)cc1	2.4%	17.7%	nt
O=C(Nc1ncc(Cc2ccccc2Cl)s1)c1ccc(-c2cccc([N+](=O)[O-])c2)o1	5.01µM*	?	nt
COc1cc(/C=C/C(=O)c2ccc(Cl)s2)cc(OC)c1O	?	-24.8%	1.9%
COc1ccc(OC)c(N=c2ssnc2Cl)c1	17.8µM*	?	-2.4%
O=C(NC(=S)NCC1CCCO1)c1ccc([N+](=O)[O-])cc1 (stereo not given)	12.6µM*	-93.1%	-1.2%
CN1CCN(c2ncc3ncc(=O)n(-c4ccccc4)c3n2)CC1	-5.0%	-0.1%	nt
CC1(C)CC2C1CC[C@]1(C)CCC3C(C(=O)O)CC(=O)O[C@]32C1 (stereo not given in full)	-4.3%	2.3%	2.7%
COc1ccc(-c2nnc(NC(=O)CSc3ccc(C)cc3)s2)cc1OC	-5.4%	0.3%	-1.1%
CN(C(=S)NC(=O)c1ccc(F)cc1)C1CCCCC1	0.891µM*	1.12µM*	nt
O=C(Nc1ccccc1N1CCOCC1)c1cccc([N+](=O)[O-])c1	-28.8%	-6.7%	-1.8%
O=C1Nc2ccc(Br)cc2C12NNc1ccccc1O2 (stereo not given)	11.2µM*	?	-0.2%
Cc1ccccc1-n1c(-c2ccoc2C)n[nH]c1=S	10µM*	?	0.8%
O=C(NC(=S)Nc1ccc(CN2CCOCC2)cc1)c1ccc(-c2ccc(Cl)cc2)o1	-41.5%	8.4%	nt
O=C(NCc1ccccc1)C(c1ccccc1F)N(C(=O)c1csnn1)C1CCCC1 (stereo not given)	22.1%	8.0%	nt
COc1cc(C(c2c(C)[nH][nH]c2=O)c2c(C)[nH][nH]c2=O)ccc1OC(=O)c1cccc([N+](=O)[O-])c1	21.0%	9.4%	3.1%
Cc1ccccc1C(=O)NC(=S)Nc1ccccc1C(F)(F)F	0.794µM*	?	-0.4%
SMILES	RORg inh	Gal4-VP16 FLuc	KinaseGlo FLuc
NNC(=S)Nc1ccccc1Cl	7.94µM*	11.2µM*	-4.3%
COCCNC(=S)N(c1ccccc1)C(C)C	-27.7%	7.7%	1.6%
Cc1cc(C)n(CC(=O)n2nc(C)cc2C)n1	0.316µM*	5.0%	-1.4%
CNS(=O)(=O)c1ccc(C)c(S(=O)(=O)NC)c1	-6.2%	-6.0%	0.2%
O=C(O)c1ccc(Sc2nnnn2-c2ccccc2)c([N+](=O)[O-])c1	-12.1%	1.9%	4.4%
Cc1nc2c3ccccc3nc(SCC(=O)c3ccc(Cl)cc3)n2n1	?	?	-2.5%
CCn1c(COc2cccc(OC)c2)nnc1SCC(=O)Nc1cccc(OC)c1	-4.5%	5.7%	0.5%
Cc1ccc(S(=O)(=O)Nc2ccc3c(c2)OCCO3)c(C)c1NS(C)(=O)=O	19.3%	-4.3%	nt
O=C(COC(=O)c1ccccc1NC(=O)C1CC1)c1ccc2c(c1)OCCO2	?	2.0%	2.5%
CCn1c(C)nc2cc(C(=O)N/N=C/c3cccc(O)c3O)ccc21	2.24µM*	11.2µM*	nt
C[C@]12CC[C@H](O)CC1=CC[C@H]1[C@@H]2CC[C@@]2(C)C(N(CCO)CCO)CC[C@@H]12 (stereo not given in full)	nt	nt	-4.7%[7.66 µM]
Clc1ccc(OCc2nnc3n2CCCCC3)c(Cl)c1	7.1%	-9.7%	nt
CCCc1ccc(-c2cc(C(=O)N3CCN(c4ccccn4)CC3)c3ccccc3n2)cc1	11.2µM*	14.1µM*	nt
CC1(C)CC(N=C=O)CC(C)(CN=C=O)C1 (stereo not given)	1.4%	0.6%	nt
Cc1ccc(C(=O)NC(=S)NNC(=O)CC#N)cc1	10µM*	3.1%	0.4%
CCOc1ccccc1/C=N/n1c(C)nc2ccccc2c1=O	-17.9%	3.6%	nt
O=C(O)CCS(=O)(=O)c1ccccc1Cl	5.2%	5.9%	-1.6%
Cc1nn(-c2ccccc2)c(C)c1C(=O)NCc1ccccc1F	10.7%	14.9%	nt

Screens: PubChem BioAssay, National Center for Advancing Translational Sciences (NCATS)
